Results filed as inconclusive are left out. A call without a number means that no potency is given here. Activity calls are given as the source filed them. Calls follow the shape of the dose curve; as a rule, active = well fitted activation curve with a large enough effect in the repeat runs; inconclusive = weak or mixed curves; inactive = flat fitted curve, though single readings scatter.

The source of these data is PubChem BioAssay (Tox21).

The experiment can be described thus: A CellTox Green Cytotoxicity Assay to monitor cytotoxicity in HEK293 cells - 16 hour (AID 1224888). Also: nearly all actives have a fitted effect of over 35% in size. Conditions: CellTox Green fluorescence; series mostly up to 76.8 µM. In short, it runs like this: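 Homogeneous no-lysis format: HEK293 cell suspension mixed with CellTox Green reagent, seeded, incubated 5 h at 37 C/5% CO2, then dosed by pintool with compound in DMSO.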
Take `O=c1[nH]c2ccc(Cl)cc2o1`: the Potency entry was “inactive”.
The same measure for `Cc1ccc(C(C)(C)O)cc1`: “inactive”; for `CCCC(=O)C(=O)O`: “inactive”; for `CC(C)=CCC1C(=O)N(c2ccccc2)N(c2ccccc2)C1=O`: “inactive”.
The same measure for `CCOC(=O)/C=C/C(=O)OCC`: “inactive”.
For `Cc1ccc(CO)cc1`, the Potency entry is “inactive”.
The same measure for `O=C(OC(=O)c1ccccc1)c1ccccc1`: “inactive”.
In the case of `CC(C)=CCC/C(C)=C/CC/C(C)=C/CCC(=O)OC/C=C(\C)CCC=C(C)C`, the Potency result is “inactive”.
The same measure for `O[C@@H]1CO[C@H]2[C@@H]1OC[C@@H]2O`: “inactive”.
`CCCCC(CC)CN` (stereo not given): the Potency entry is “inactive”.
The same measure for `COc1cc(C(=O)NCCCCCC(=O)O)cc(OC)c1OC`: “inactive”; for `CC(CCC(=O)O)C(=O)O` (stereo not given): “inactive”; for `CCC1NC(=O)c2cc(S(N)(=O)=O)c(Cl)cc2N1` (stereo not given): “inactive”.
The same measure for `O=C1NCCN1CCO`: “inactive”.
The same measure for `C1COC1`: “inactive”; for `CCn1cc(C(=O)O)c(=O)c2cc(F)c(N3CCNCC3)cc21`: “inactive”.
Regarding `CO[C@]1(NC(=O)CSC(F)F)C(=O)N2C(C(=O)O)=C(CSc3nnnn3CCO)CO[C@H]21`, the Potency result is “inactive”.
The same measure for `O=C(O)CCCCCCCCCCCBr`: “inactive”; for `CCC(=O)OC`: “inactive”.
The same measure for `CCC(C)(C)OC`: “inactive”.
For `CC(C)=CC(=O)C=C(C)C`, the Potency result was “inactive”.
The same measure for `CC(=O)OCC(=O)NCCCOc1cccc(CN2CCCCC2)c1`: “inactive”; for `CCCCCCCCCI`: “inactive”; for `CCc1ccccc1`: “inactive”.
The same measure for `Cc1ccccc1S`: “inactive”; for `Cc1cscn1`: “inactive”.
The same measure for `N#CCc1ccc(Cl)cc1Cl`: “inactive”; for `CCCCCC[C@@H](O)C/C=C\CCCCCCCC(=O)O`: “inactive”; for `Cc1cc(C)c(N)cc1C`: “inactive”.
For `C=CC(C)(CCC=C(C)C)OC(=O)CC(C)C` (stereo not given), the Potency result is “inactive”.
The same measure for `O=C(/C=C/c1ccccc1)OCCc1ccccc1`: “inactive”; for `CCCCCCCCC(CCCCCC)C(=O)O` (stereo not given): “inactive”; for `Cc1ccco1`: “inactive”.
The same measure for `C[C@H]1c2cccc(O)c2C(O)=C2C(=O)[C@]3(O)C(O)=C(C(N)=O)C(=O)[C@@H](N(C)C)[C@@H]3[C@@H](O)[C@@H]21`: “inactive”; for `CC1(C)[C@H](C(=O)O)N2C(=O)C[C@H]2S1(=O)=O`: “inactive”.
The same measure for `CO/N=C(/C(=O)N[C@@H]1C(=O)N2C(C(=O)O)=C(COC(N)=O)CS[C@H]12)c1ccco1`: “inactive”; for `C=CC(=O)[O-].C=CC(=O)[O-].[Zn+2]`: “inactive”; for `O=C1c2ccccc2C(=O)C1c1ccc(Br)cc1`: “inactive”.
Take `CCC(OCCCOC)OC(C)=O` (stereo not given): the Potency result was “inactive”.
The same measure for `COC(=O)CS`: “inactive”.
